The text below walks through data of PubChem BioAssay (NCI).

This assay in a line: NCI Yeast Anticancer Drug Screen. Data for the rad50EPP+ strain (AID 151).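 Note: 0% = growth of vehicle-treated control cultures.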 As to conditions: S. cerevisiae rad50 mutant strain, active compounds read high. How it is done: Growth inhibition of yeast strains with defined genetic alterations is measured as a screen for potential anti-cancer activity. Selected strains with alterations in DNA damage repair or cell cycle control were exposed to compounds and growth inhibition was measured relative to vehicle treated controls. The strain used in this assay is rad50EPP+

Each structure is given as a SMILES string. The panel holds about 79,000 compounds, 15% with a hit somewhere; the sample as a whole holds those more often. Active and inactive are the calls of the source. Cut-off read from the data, not from the text of the source: active = growth inhibition above about 70%; inactive = the rest.

As for `CN(C)CC1CCCc2ccccc2C1=O` (stereo not given), the growth inhibition is 6% (inactive) (at 1.2 µM); -4% (inactive) (at 3.7 µM); 26% (inactive) (at 11.0 µM); 76% (active) (at 33.0 µM); 97% (active) (at 100.0 µM).
As for `CCCCC1=NNC(=O)C1`, the growth inhibition is, setting by setting: (at 1.2 µM) -9% (inactive); (at 3.7 µM) -8% (inactive); (at 11.0 µM) -16% (inactive); (at 33.0 µM) -10% (inactive); (at 100.0 µM) -7% (inactive).
Taken in the same sequence, the figures for `O=c1[nH]cc(/C=N\Nc2ccccc2)c(=O)[nH]1` were 2% (inactive), 7% (inactive), 28% (inactive), 43% (inactive) and 42% (inactive).
Taken in the same sequence, the figures for `O=C1CC(=O)N(C2CCCCC2)C(=O)N1c1ccccc1S(=O)(=O)Oc1ccccc1` were -22% (inactive), -19% (inactive), -16% (inactive), 2% (inactive) and -49% (inactive).
As to `CCCCC(=O)c1c(O)nc2sccn2c1=O`, the growth inhibition is, setting by setting: (at 1.2 µM) 2% (inactive); (at 3.7 µM) 7% (inactive); (at 11.0 µM) 58% (inactive); (at 33.0 µM) 94% (active); (at 100.0 µM) 95% (active).
For `S=c1[nH]nc(-c2ccc(Cl)cc2)s1`, in that order: -1% (inactive), -1% (inactive), -9% (inactive), 31% (inactive) and 81% (active).
Taken in the same sequence, the figures for `Nc1ccc2c(=S)c3ccccc3[nH]c2c1` were 0% (inactive), 6% (inactive), 12% (inactive), 23% (inactive) and 74% (active).
For `S=c1[nH]c2c(Cl)c(Cl)c(Cl)c(Cl)c2[nH]1`, in that order: 13% (inactive), 20% (inactive), 81% (active), 96% (active) and 95% (active).
